Screening data from PubChem BioAssay.
Sampled rows, rich in hits. Any-hit rate of the full collection: about 28%.
CYP2C9 inhib – blockers of cytochrome P450 2C9 activity – biochemical, luminescence, ADME assay, primary screen; P11712; CYP2C9 Supersomes, luciferin-H conversion; inhibition, % at 5 µM; actives 20% (n = 96,000); AID 777, 2007;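 active = blocking of liver enzyme CYP2C9 beyond about 50% at 5 µM, limit read from the data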
CYP2C19 inhib – blockers of cytochrome P450 2C19 activity – biochemical, luminescence, ADME assay, primary screen. actives 21% (n = 96,000). CYP2C19 Supersomes, luciferin-H EGE luminescence, 30 min. inhibition, % at 5 µM;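 active = CYP2C19 inhibition above a set limit at 5 µM in the primary screen, cut at about 50% in these data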;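 also: plate controls were negative control wells for no effect and 2.5 mM tranylcypromine positive control for full effect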
Target sequence (P33261 whole entry, looked up): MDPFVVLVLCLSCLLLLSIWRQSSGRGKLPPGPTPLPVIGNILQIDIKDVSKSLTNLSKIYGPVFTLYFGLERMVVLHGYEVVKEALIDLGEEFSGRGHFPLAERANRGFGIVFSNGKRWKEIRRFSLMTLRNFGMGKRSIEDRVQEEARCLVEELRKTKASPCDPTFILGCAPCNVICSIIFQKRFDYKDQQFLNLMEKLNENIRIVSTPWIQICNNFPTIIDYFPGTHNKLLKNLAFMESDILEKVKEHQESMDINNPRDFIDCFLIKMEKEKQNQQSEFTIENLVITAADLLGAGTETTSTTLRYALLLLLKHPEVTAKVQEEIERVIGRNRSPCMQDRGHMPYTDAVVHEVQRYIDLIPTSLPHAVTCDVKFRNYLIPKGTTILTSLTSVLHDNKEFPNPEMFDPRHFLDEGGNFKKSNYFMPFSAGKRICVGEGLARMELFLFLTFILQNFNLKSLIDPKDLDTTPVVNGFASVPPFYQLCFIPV
CYP2C19 activ – human CYP2C19 activators, primary screen, biochemical, luminescence. AID 1025, 2008. activation factor at 5 µM. 96,000 tested, under 10 active. recombinant CYP2C19, luciferin-H EGE luminescence; active compounds read high; 0 = fully inhibited enzyme, 1 = untreated enzyme;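 active = activation factor of at least 2 at 5 µM in the primary screen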;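 also: 0 = wells with 2.5 mM tranylcypromine and 1 = vehicle-only wells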
CYP2C9 activ – human CYP2C9 activators, primary screen, biochemical, luminescence; Cytochrome P450 2C9 (Homo sapiens), P11712; actives 1.4% (n = 96,000); AID 1024, 2008; activation factor at 5 µM; recombinant CYP2C9, luciferin-H conversion; active compounds read high; factor 1 = untreated enzyme, 0 = blocked;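 active = activation factor of 2 or more for CYP2C9 at a 5 µM dose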;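 also: 0 = sulfaphenazole-blocked wells and 1 = vehicle-only wells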
PLK1 kinase inh – human PLK1 kinase inhibitors, primary screen, biochemical, TR-FRET; Serine/threonine-protein kinase PLK1 (Homo sapiens), P53350; recombinant PLK1 kinase, TR-FRET peptide phosphorylation; inhibition, % at 10 µM; actives 0.53% (n = 97,000); AID 619, 2007;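 active = inhibition of 50% or more in the single-concentration screen; inactive = inhibition below 50%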;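 also: 0% = DMSO max control and 100% = H-89 dihydrochloride min control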
PLK1 PBD inh – Plk1 polo box domain binding inhibitors, primary screen, biochemical, fluorescence polarization; Plk1 PBD phosphopeptide binding; inhibition, %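 (tested at about 20 µM)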; actives 0.13% (n = 97,000); in the data active = inhibition above about 34%, passing the limit was not always enough
Active calls of the source: *; / = not tested or not shown.

SMILES	CYP2C9 inhib	CYP2C19 inhib	CYP2C19 activ	CYP2C9 activ	PLK1 kinase inh	PLK1 PBD inh
Cc1cccc(N2CCN(C(=O)c3ccc(CS(=O)(=O)c4ccccc4C)o3)CC2C)c1 (stereo not given)	84*	58*	0.4	0.2	-11	6
O=C(CSc1nc(-c2cccs2)cc(C(F)(F)F)n1)NCc1ccccc1	91*	60*	0.4	0.1	0	1
CCCCNC(=O)c1onc(CSc2ccc(C)c(C)c2)c1C(=O)O	83*	14	0.9	0.2	-17	-11
CN1c2ccccc2Oc2c(c(=O)n(C)c(=O)n2C)C1c1cccc([N+](=O)[O-])c1 (stereo not given)	54*	23	0.8	0.5	-8	4
CCN(CC)C(=O)C1CCCN(Cc2ccc(F)c(F)c2)C1 (stereo not given)	3	55*	0.5	1	/	/
CCOc1cc2[nH]c(=S)n(CCCCC(=O)NCc3ccco3)c(=O)c2cc1OCC	72*	-1	1	0.3	/	/
O=C1CC(=C2c3ccccc3-c3ccccc32)C(=O)N1CCN1CCN(c2ccccc2)CC1	/	/	/	/	-14	-4
O=S(=O)(NCCNS(=O)(=O)c1ccc(F)cc1)c1ccc(F)cc1	3	38	0.6	1	-11	19
Cn1c(=O)oc2cc(S(=O)(=O)N3CCC(C(=O)NCc4ccc(F)cc4)CC3)ccc21	-33	9	0.9	1.3	6	-15
O=C(CCCN1C(=O)c2ccccc2C1=O)Nc1c2c(nc3c1CCC3)CCC2	63*	-4	1	0.4	-3	-39
c1coc(-c2nnc3sc(-c4cccs4)nn23)c1	45	64*	0.4	0.5	10	-6
CCOC(=O)c1c(C)nc2ccccn12	1	8	0.9	1	/	/
CCOC(=O)N1CCN(C(=O)CSc2nnc(-c3cc(OC)cc(OC)c3)o2)CC1	29	30	0.7	0.7	-16	-21
CCOC(=O)C1CCCN(C(=O)c2ccc(OCC)cc2)C1 (stereo not given)	6	38	0.6	0.9	/	/
COc1ccccc1N(CC(=O)Nc1ccc2c(c1)OCCO2)S(C)(=O)=O	31	-2	1	0.7	-2	7
Cc1ccc(S(=O)(=O)NCCc2ccc(S(N)(=O)=O)cc2)cc1	48	13	0.9	0.5	-5	-1
CC(=O)Nc1ccc(S(=O)(=O)N(C)CC(=O)Nc2ccccc2N2CCOCC2)cc1	-34	13	0.9	1.3	-3	26
Cc1cc(C)nc(SCC(=O)Nn2cnnc2)n1	16	2	1	0.8	/	/
Cc1nc(SCC(=O)NC(=O)NCc2ccccc2)nc(C)c1C	33	59*	0.4	0.7	-4	9
CC1(C)Cc2c(c(N3CCOCC3)nc3snc(NC(=O)c4ccccc4)c23)CO1	88*	6	0.9	0.1	-2	-3
C=CCn1c(SCC(N)=O)nnc1-c1cc(Br)ccc1O	24	87*	0.1	0.8	-9	18
O=C(c1ccco1)N1CCN(S(=O)(=O)c2ccc(S(=O)(=O)NC3CCCCC3)cc2)CC1	45	11	0.9	0.6	-8	-10
Cc1ccc(-c2ccc(/C=N/n3cnnc3)o2)cc1Cl	61*	64*	0.4	0.4	-12	15
COc1ccc(C(=O)Nc2cccc3c2C(=O)NC3=O)cc1S(=O)(=O)N1CCOCC1	9	10	0.9	0.9	-7	8
OC(COCc1ccc(Cl)cc1)CN1CCN(CC(O)COCc2ccc(Cl)cc2)CC1 (stereo not given)	-6	-12	1.1	1.1	2	-16
SMILES	CYP2C9 inhib	CYP2C19 inhib	CYP2C19 activ	CYP2C9 activ	PLK1 kinase inh	PLK1 PBD inh
O=C(Nc1cccc2nsnc12)c1ccc(-c2ccc(Br)cc2)o1	-2	-8	1.1	1	-5	-24
O=C(CN1CCN(c2ccccn2)CC1)Nc1ccc2ccccc2c1	55*	28	0.7	0.4	-6	10
O=C(NCCCN1CCN(c2cccc(Cl)c2)CC1)C1CCC(=O)N1Cc1ccccc1Cl (stereo not given)	11	13	0.9	0.9	-10	-42
COC(=O)COc1cccc2c(=O)n(CC(=O)N3CCCc4ccccc43)ccc12	8	6	0.9	0.9	-21	6
COc1cccc(CNS(=O)(=O)c2cccc(S(=O)(=O)N3CCOCC3)c2)c1	37	57*	0.4	0.6	-9	-18
CCCS(=O)(=O)c1c(S(=O)(=O)CCC)c2cnccn2c1C(=O)c1ccc(Cl)cc1	6	2	1	0.9	-6	26
N#Cc1ccccc1Sc1ccccc1C(=O)OCC(=O)N1CCN(C(=O)c2ccco2)CC1	77*	25	0.7	0.2	/	/
O=C(C1CCN(S(=O)(=O)c2cccc3nsnc23)CC1)N1CCN(c2ccccc2F)CC1	-38	-6	1.1	1.4	3	-20
Cn1nnc2cc(NC(=O)N3CC4(C)CC3CC(C)(C)C4)ccc21 (stereo not given)	18	8	0.9	0.8	-8	12
C=COCCNC(=O)Nc1ccc(Cl)c(Cl)c1	/	/	/	/	-10	-11
OCCNc1nc(Nc2ccccc2)nc(Nc2ccccc2)n1	66*	20	0.8	0.3	-3	-4
CCn1nnnc1NCc1cccn1C	76*	26	0.7	0.2	/	/
COc1cc2c(cc1OC)-c1nnc(-c3cccs3)n1C(C)(C)C2	/	/	/	/	2	-7
O=C(Cn1nc(Cc2cccnc2)c2ccccc2c1=O)NCc1ccc(F)cc1	83*	58*	0.4	0.2	-12	-12
Cc1ccc(S(=O)(=O)N2CCN(S(=O)(=O)c3ccc(C)cc3)C3OCCOC32)cc1 (stereo not given)	-2	-14	1.1	1	7	20
COc1ccc(NC(=O)CCC(=O)OC(C(=O)c2ccccc2)c2ccccc2)cc1 (stereo not given)	0	25	0.8	1	-13	8
Cc1ccc(N2C(=O)CSC2c2ccc3c(c2)OCO3)cc1 (stereo not given)	69*	100*	0	0.3	9	10
Cc1cccc(NC(=O)CCc2c(C)nc3ncnn3c2C)n1	-9	-9	1.1	1.1	-6	28
CCC(c1nnnn1Cc1ccco1)N(Cc1cc2cc(C)cc(C)c2[nH]c1=O)CC1CCCO1 (stereo not given)	79*	74*	0.3	0.2	0	8
O=C(NCc1ccco1)C1CCCN(S(=O)(=O)c2ccc(Cl)cc2)C1 (stereo not given)	-38	22	0.8	1.4	-16	19
CCCOC(=O)C1=C(C)NC2=C(C(=O)CCC2)C1c1ccc(N(C)C)cc1 (stereo not given)	56*	22	0.8	0.4	-7	8
